Data on eight molecules can be found in PubChem BioAssay (Tox21).

Experiment [1] addresses Retinoic acid receptor RXR-alpha (Homo sapiens) (UniProt P19793). As to the kind of experiment: qHTS assay to identify small molecule agonists of the RXR signaling pathway (AID 1159527; calls by dose curve; further: nearly all actives have a fitted effect of over 35% in size; further: potency means the concentration at half of the fitted maximal effect). In short, it runs like this:
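Reporter activation is measured as beta-lactamase activity via FRET substrate cleavage (emission 460/530 nm) in HEK 293T cells expressing an RXR-alpha-driven bla construct, following 16 hr compound exposure at 37 C.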
(In general: qHTS replaces the single test concentration by a dilution series.)

Experiment [2] is described as follows: qHTS assay to identify small molecule agonists of the RXR signaling pathway - cell viability counter screen (AID 1159529). Further: series mostly up to about 77 µM; nearly all actives have a fitted effect of over 50% in size. In a few lines:
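Tox21 10K compounds were tested for cytotoxicity against GeneBLAzer RXR-alpha HEK 293T cells grown in 2% charcoal-stripped FBS. Exposure lasted 16 hr at 37 C, 5% CO2; viability read by CellTiter-Glo luminescence.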

Experiment [3] in a line: qHTS assay to identify small molecule antagonists of the retinoid acid receptor (RAR) signaling pathway - cell viability counter screen (AID 1159551). Further: nearly all actives have a fitted effect of over 35% in size. In a few lines: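 C3RL4 RARE-luciferase cells, 1,000/well, incubated overnight, then dosed with compound plus 1 uM retinol (final). After 6 hr at 37 C, viability read by CellTiter-Glo ATP luminescence following 30 min at room temperature.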

A short description of experiment [4]: qHTS assay to identify small molecule antagonists of the retinoic acid receptor (RAR) signaling pathway (AID 1159552; further: nearly all actives have a fitted effect of over 50% in size). In a few lines:
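Overnight-plated C3RL4 reporter cells get compound, then retinol to 1 uM final; plates sit 6 hr at 37 C, 5% CO2. A luciferase reagent is added and light output recorded after 30 min at room temperature.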

The nature of experiment [5]: qHTS assay to identify small molecule agonists of the retinoic acid receptor (RAR) signaling pathway (AID 1159553). In a few lines: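 C3RL4 RARE-luciferase cells were seeded at 1,000/well and grown overnight at 37 C, then exposed to compounds for 6 hr at 37 C, 5% CO2. Luciferase reagent was added and luminescence was read after 30 min at room temperature.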
Experiment [6] is described as follows: qHTS assay to identify small molecule antagonists of the estrogen related receptor (ERR) signaling pathway from Tox21 library - cell viability counter screen (AID 1224834). Further: nearly all actives have a fitted effect of over 30% in size. In short, it runs like this: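 ERR reporter cells, 2,000 per well, rested 6 h, then exposed to compound in DMSO for 17.5 hours at 37 C. Viability read as fluorescence after 30 min with CellTiter-Fluor.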

The target of experiment [7] is Luciferin 4-monooxygenase (Photinus pyralis) (UniProt P08659). In words: qHTS assay to identify small molecule inhibitors of firefly luciferase (AID 1224835). Further: series mostly up to about 120 µM; nearly all actives have a fitted effect of over 25% in size. In a few lines: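 Quantitative HTS format; KM concentrations of both substrates. Purified P. pyralis FLuc activity quantified from luminescence images.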
Experiment [8] in a line: qHTS assay to identify small molecule agonists of the constitutive androstane receptor (CAR) signaling pathway - cell viability counter screen (AID 1224836). Further: series mostly up to about 92 µM; nearly all actives have a fitted effect of over 45% in size. In short, it runs like this: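 Fluorescence from CellTiter-Fluor indicates live cells after 23 h exposure. The human hepatoma line expresses hCAR and a CYP2B6-2.2kb reporter. Incubation medium contains 0.75 uM PK11195 (final).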

Experiment [9] in a line: qHTS assay to identify small molecule antagonists of the constitutive androstane receptor (CAR) signaling pathway - cell viability counter screen (AID 1224837). Further: series mostly up to about 92 µM; nearly all actives have a fitted effect of over 45% in size. In short, it runs like this:
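HepG2 cells stably carrying hCAR and CYP2B6-2.2kb reporter, stimulated with 50 nM CITCO and compounds at 15 concentrations for 23 h at 37 C. Viability measured by CellTiter-Fluor fluorescence.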

Experiment [10] deals with Nuclear receptor subfamily 1 group I member 3 (Homo sapiens) (UniProt Q14994). In words: qHTS assay to identify small molecule antagonists of the constitutive androstane receptor (CAR) signaling pathway (AID 1224838). Further: nearly all actives have a fitted effect of over 40% in size. Further: potency means the concentration at half of the fitted maximal effect. In short, it runs like this: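 HepG2 cells stably carrying hCAR and a CYP2B6-2.2kb luciferase reporter, seeded 4 hrs before compound (15 concentrations). Stimulated with 50 nM CITCO for 24 hr at 37 C. ONE-Glo luminescence read after 30 min at room temperature.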

Experiment [11] has the same target. In words: qHTS assay to identify small molecule agonists of the constitutive androstane receptor (CAR) signaling pathway (AID 1224839). Further: series mostly up to about 92 µM; nearly all actives have a fitted effect of over 15% in size. In a few lines: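 Stable hCAR/CYP2B6-2.2kb HepG2 line in DMEM with 10% FBS; compounds (15 concentrations) and 0.75 uM PK11195 final, 24 h at 37 C/5% CO2, then ONE-Glo luminescence after 30 min.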
Experiment [12] is described as follows: qHTS assay to identify small molecule antagonists of the estrogen related receptor signaling pathway with the pleiotropic PPARgamma coactivator (PGC) from Tox21 10K library - cell viability counter screen (AID 1224840; active means well fitted cell-killing curve with a large enough effect in the repeat runs, not every such curve was filed as active; further: nearly all actives have a fitted effect of over 40% in size). In a few lines: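 PGC/ERR cells (2,000/well) plated 6 h, then compound-treated for 17.5 h at 37 C. Viability measured by CellTiter-Fluor fluorescence after 30 min at 37 C, multiplexed with the pathway assay.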

Experiment [13] can be described thus: qHTS assay to identify small molecule agonists of the estrogen related receptor signaling pathway with the pleiotropic PPARgamma coactivator (PGC) from Tox21 10K library (AID 1224842). Further: nearly all actives have a fitted effect of over 15% in size. In a few lines:
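PGC/ERR reporter cells (NTP line) were seeded 2,000 per well, rested 6 h at 37 C/5% CO2, then pin-dosed with compounds in DMSO for 18 h at 37 C; luciferase read by One-Glo luminescence after 30 min at room temperature.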

The target of experiment [14] is Thyrotropin receptor (Homo sapiens) (UniProt P16473). As to the kind of experiment: qHTS assay to identify small molecule agonists of the thyroid stimulating hormone receptor (TSHR) signaling pathway (AID 1224843; calls by dose curve; further: nearly all actives have a fitted effect of over 45% in size). In short, it runs like this: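 TSHR-expressing HEK293 cells (800 per well) were exposed to compounds for 30 min at room temperature. cAMP was then detected by HTRF competition with cAMP-d2 and anti-cAMP cryptate, read after 1 h at room temperature. Fifteen concentrations, triplicate.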

A short description of experiment [15]: qHTS assay to identify small molecule agonists of the hypoxia (HIF-1) signaling pathway - cell viability counter screen (AID 1224844; calls by dose curve; further: nearly all actives have a fitted effect of over 50% in size). In short, it runs like this: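 HRE-bla ME-180 cells, 2,000/well in 0.5% dialyzed FBS medium, treated 17 h at 37C with compounds. Viability read in the same wells as the bla reporter, by CellTiter-Glo luminescence after 30 min at room temperature.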

Experiment [16] is described as follows: qHTS assay to identify small molecule agonists of H2AX (AID 1224845; active means well fitted activation curve with a large enough effect in the signal ratio in the repeat runs, not every such curve was filed as active; the % refers to the signal ratio). In a few lines:
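Wild-type CHO-K1 cells plated overnight, then exposed 3 hr at 37C to compounds at 15 concentrations (0.76% DMSO). Lysed, then HTRF anti-pH2AX(S139)-cryptate/anti-H2AX-d2 detection after 24 hr at room temperature; emissions 665 and 620 nm.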

Experiment [17] is described as follows: qHTS assay to identify small molecule agonists of the hypoxia (HIF-1) signaling pathway (AID 1224846; active means well fitted activation curve with a large enough effect in the signal ratio in the repeat runs, not every such curve was filed as active; the % refers to the signal ratio). In a few lines: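 HRE-bla ME-180 beta-lactamase reporter cells in medium with 0.5% dialyzed FBS, pre-incubated 5 h then exposed to compounds 17 h at 37C, 5% CO2; reporter induction read with CCF4-AM FRET substrate.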
The nature of experiment [18]: qHTS assay to identify small molecule agonists of H2AX - cell viability counter screen (AID 1224847; calls by dose curve; further: top concentration of the series differs between compounds; nearly all actives have a fitted effect of over 30% in size). In a few lines: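 Viability of CHO-K1 (wild type) cells after 3 hr compound exposure was measured by CellTiter-Glo luminescence.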
The nature of experiment [19]: qHTS assay to identify small molecule antagonists of the estrogen related receptor signaling pathway with the pleiotropic PPARgamma coactivator (PGC) from Tox21 10K library (AID 1224841; call rule not given here; further: series mostly up to about 92 µM; actives are mostly falling curves and most rising ones were filed inactive; nearly all actives have a fitted effect of over 50% in size). In a few lines:
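PGC/ERR cell line, 2,000 cells/well, pre-incubated 6 hours at 37 C, then exposed to compounds for 18 hours at 37 C; luciferase read with One-Glo luminescence after 30 min at room temperature.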

Experiment [20] is described as follows: qHTS assay to identify small molecule antagonists of the estrogen related receptor (ERR) signaling pathway from Tox21 library (AID 1224848). Further: nearly all actives have a fitted effect of over 50% in size. In short, it runs like this: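 Cells: ERR line, 2,000/well; 6 h preincubation 37 C/5% CO2. Cpd in DMSO via pin tool; 18 h, 37 C. ONE-Glo, 30 min RT, luminescence.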

SMILES strings stand for the structures. Records with an inconclusive call do not appear. A number with no mark means an inactive call. Activity calls are given as the source filed them. Unless noted, the call rests on the fitted dose curve; in most records, active means well fitted curve in the direction sought with a large enough effect in the repeat runs; inconclusive means weak or mixed curves; inactive means no such curve, though single readings can be large; an effect the other way counts as inactive or inconclusive.
On the % scale 0 is the no-effect control and ±100 the full control effect.

Thyrotropin receptor (Homo sapiens), sequence (P16473 whole entry, looked up): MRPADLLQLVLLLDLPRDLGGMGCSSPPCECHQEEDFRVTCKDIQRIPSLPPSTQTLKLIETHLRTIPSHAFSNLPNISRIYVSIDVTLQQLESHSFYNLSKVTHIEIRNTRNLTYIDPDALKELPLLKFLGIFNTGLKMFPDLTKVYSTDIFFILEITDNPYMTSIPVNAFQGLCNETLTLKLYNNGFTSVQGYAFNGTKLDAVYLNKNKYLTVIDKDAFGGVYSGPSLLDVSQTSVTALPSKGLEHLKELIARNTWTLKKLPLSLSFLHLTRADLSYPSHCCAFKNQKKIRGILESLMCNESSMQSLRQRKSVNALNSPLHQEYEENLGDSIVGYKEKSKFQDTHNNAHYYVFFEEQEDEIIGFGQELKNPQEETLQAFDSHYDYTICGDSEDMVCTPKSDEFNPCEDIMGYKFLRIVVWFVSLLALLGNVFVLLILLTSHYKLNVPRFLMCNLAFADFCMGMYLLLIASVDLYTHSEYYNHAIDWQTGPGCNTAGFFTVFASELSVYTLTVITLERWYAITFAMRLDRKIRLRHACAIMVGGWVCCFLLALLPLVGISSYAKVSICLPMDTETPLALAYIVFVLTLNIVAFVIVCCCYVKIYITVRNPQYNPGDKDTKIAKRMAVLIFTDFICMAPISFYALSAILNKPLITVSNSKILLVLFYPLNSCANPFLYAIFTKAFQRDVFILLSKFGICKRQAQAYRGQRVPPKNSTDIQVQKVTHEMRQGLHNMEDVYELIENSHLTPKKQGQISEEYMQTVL
Luciferin 4-monooxygenase (Photinus pyralis), sequence (P08659 whole entry, looked up): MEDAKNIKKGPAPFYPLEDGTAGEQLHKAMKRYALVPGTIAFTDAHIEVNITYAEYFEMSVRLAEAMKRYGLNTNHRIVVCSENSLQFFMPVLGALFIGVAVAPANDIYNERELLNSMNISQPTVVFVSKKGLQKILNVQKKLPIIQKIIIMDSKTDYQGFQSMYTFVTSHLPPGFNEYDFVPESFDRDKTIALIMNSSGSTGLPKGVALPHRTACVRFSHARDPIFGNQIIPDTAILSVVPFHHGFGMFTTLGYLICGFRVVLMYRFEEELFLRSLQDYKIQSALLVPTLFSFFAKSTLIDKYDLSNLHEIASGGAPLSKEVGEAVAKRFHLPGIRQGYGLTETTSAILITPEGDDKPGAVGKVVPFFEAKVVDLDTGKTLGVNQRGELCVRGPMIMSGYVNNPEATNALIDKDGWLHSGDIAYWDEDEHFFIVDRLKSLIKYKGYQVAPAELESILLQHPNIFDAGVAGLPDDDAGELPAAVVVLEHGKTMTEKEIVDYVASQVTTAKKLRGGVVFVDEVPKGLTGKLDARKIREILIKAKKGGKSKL
Nuclear receptor subfamily 1 group I member 3 (Homo sapiens), sequence (Q14994 whole entry, looked up): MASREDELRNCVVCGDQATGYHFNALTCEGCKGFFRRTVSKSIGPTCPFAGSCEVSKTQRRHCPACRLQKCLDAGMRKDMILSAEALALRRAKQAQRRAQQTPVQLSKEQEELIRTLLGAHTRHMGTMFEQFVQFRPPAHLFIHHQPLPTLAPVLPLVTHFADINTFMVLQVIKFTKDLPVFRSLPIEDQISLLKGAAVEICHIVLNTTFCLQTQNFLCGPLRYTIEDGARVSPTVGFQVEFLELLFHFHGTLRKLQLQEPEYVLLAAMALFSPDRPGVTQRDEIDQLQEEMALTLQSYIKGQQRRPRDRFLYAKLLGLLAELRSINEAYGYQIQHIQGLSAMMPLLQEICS
Retinoic acid receptor RXR-alpha (Homo sapiens), sequence (P19793 whole entry, looked up): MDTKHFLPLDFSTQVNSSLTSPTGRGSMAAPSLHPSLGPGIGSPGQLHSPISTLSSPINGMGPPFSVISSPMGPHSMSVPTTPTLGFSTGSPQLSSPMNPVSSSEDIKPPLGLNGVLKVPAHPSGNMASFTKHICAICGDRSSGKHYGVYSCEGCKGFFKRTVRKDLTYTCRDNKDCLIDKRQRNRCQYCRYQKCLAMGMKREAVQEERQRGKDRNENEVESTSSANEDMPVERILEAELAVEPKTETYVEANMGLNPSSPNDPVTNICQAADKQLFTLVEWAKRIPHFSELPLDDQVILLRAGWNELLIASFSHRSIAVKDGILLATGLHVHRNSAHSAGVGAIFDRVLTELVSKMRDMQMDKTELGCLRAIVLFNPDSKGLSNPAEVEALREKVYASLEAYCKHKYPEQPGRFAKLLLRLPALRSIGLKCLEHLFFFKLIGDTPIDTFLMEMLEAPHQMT

On to `CC1CCc2c(N3CCC(O)CC3)c(F)cc3c(=O)c(C(=O)O)cn1c23` (centres undefined), for which the Potency entry in experiment [1], in experiment [5], in experiment [7] and in [11] was “inactive” in each case. The molecule was called inactive in [2], in experiment [3], in experiment [4], in [6], in experiment [8] and in experiment [9]. For the same molecule, the outcome in experiment [12], in experiment [13], in experiment [14], in experiment [15], in experiment [16] and in [17] was inactive. Further, the result in experiment [18] was inactive. Also, the Potency in [10] is 23.7 µM (active).

For `Nc1nnnn1-c1ccccc1`, the Potency entry in experiment [1], in experiment [5], in experiment [7], in [10] and in experiment [11] was “inactive” throughout. The outcome in experiment [2], in experiment [3], in experiment [4], in experiment [6], in experiment [8] and in experiment [9] was inactive. The outcome in experiment [12], in experiment [14], in experiment [15], in [16], in experiment [17] and in experiment [18] was inactive.

With `Cn1nnc2c(C(N)=O)ncn2c1=O`, the Potency result in experiment [1], in experiment [5], in experiment [7], in [10], in experiment [11] and in experiment [20] was “inactive” each time. Further, the molecule was called inactive in experiment [2], in [3], in [4], in experiment [6], in experiment [8] and in experiment [9]. Besides, the molecule was classed as inactive in experiment [12], in experiment [19], in experiment [13], in experiment [17] and in experiment [18].

For `CCCSSCCC`, the Potency entry in experiment [1], in experiment [5], in experiment [7], in experiment [10] and in experiment [11] was “inactive” each time. For the same molecule, the result in [2], in [3], in experiment [4], in experiment [6], in [8] and in [9] was inactive. Moreover, the molecule was called inactive in experiment [12], in [14], in [15], in [16], in [17] and in [18].

Consider `CCn1cc(C(=O)O)c(=O)c2cnc(N3CCCC3)nc21`, for which the activation is 0.584% [at 6.98 µM] in experiment [1], 1.53% [at 8.36 µM] in experiment [5], -0.437% [at 8.39 µM] in experiment [11] and -1.79% [at 8.39 µM] in [14]. Further, the activity change, negative = cytotoxicity was -1.74% [at 6.97 µM] in [2]; 0.0795% [at 8.39 µM] in [3]; 1.8% [at 8.39 µM] in experiment [9]; 0.904% [at 6.97 µM] in [15]; -5.46% [at 14 µM] in experiment [18]. For the same molecule, the values for the activity, negative = inhibition in experiment [4] and in [10] were 5.14% [at 8.39 µM] and -3.92% [at 8.39 µM], respectively. For the same molecule, the viability change, negative = cytotoxic in experiment [6] was 0.102% [at 8.39 µM]; in experiment [8] it was 6.12% [at 8.39 µM]; in experiment [12], 1.85% [at 8.39 µM]. The activity change, negative = inhibition in [7] is 2.85% [at 10.5 µM]. Besides, in experiment [16], the activation (H2AX phosphorylation) is 0.23% [at 14 µM].

As to `COC(=O)c1ccccc1C(=O)O`, in [1], the Potency is 21.9 µM (active). The outcome in [2], in experiment [3], in experiment [4], in experiment [6], in [8] and in [9] was inactive. Besides, the outcome in experiment [12], in experiment [14], in [15], in experiment [16], in [17] and in experiment [18] was inactive. The Potency entry in experiment [5], in [7], in experiment [10] and in [11] was “inactive” each time.

On to `CC1=C(O)C(=O)C(C)O1` (centres undefined), for which the Potency result in experiment [1], in experiment [5], in [7] and in experiment [11] was “inactive” each time. The molecule was classed as inactive in [2], in [3], in experiment [4], in [6], in experiment [8] and in experiment [9]. The outcome in experiment [12], in experiment [14], in experiment [15], in experiment [16], in experiment [17] and in [18] was inactive.

For `Cc1c(N)cccc1Cl`, the Potency result in experiment [1], in experiment [5], in [7], in experiment [10] and in experiment [11] was “inactive” in each case. Also, the result in experiment [2], in experiment [3], in [4], in experiment [6], in experiment [8] and in experiment [12] was inactive. Further, the molecule was called inactive in experiment [14], in experiment [15], in [16], in experiment [17] and in experiment [18].
